VHR inh abs = blocks human VHR1 dual specificity phosphatase. P51452. recombinant VHR phosphatase, pNPP absorbance. inhibition, % at 13.3 µM. hit rate 0.52% among 290,000. AID 1654; in the data active means inhibition above about 50%
Target sequence (P51452 whole entry, looked up): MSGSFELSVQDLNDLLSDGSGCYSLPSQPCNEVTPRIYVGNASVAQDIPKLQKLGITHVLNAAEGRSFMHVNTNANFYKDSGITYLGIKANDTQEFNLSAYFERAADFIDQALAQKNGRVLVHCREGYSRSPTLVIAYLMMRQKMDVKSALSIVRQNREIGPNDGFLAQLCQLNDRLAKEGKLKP
Sa ugtP lethal = growth inhibition of S. aureus ugtP deletion strain; S. aureus RN4220 ugtP deletion, OD600 growth, 16 h; growth inhibition, % (concentration not given with the values); hit rate 0.54% among 330,000; AID 1259309; in the data active means growth inhibition above about 68%;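 further: plate controls were untreated wells for no effect and antibiotic for full effect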
Mtb hypoxia rep = reduces hypoxia-regulated biosensor signal in M. tuberculosis. fluorescence inhibition, % (no concentration beside the values). AID 1159583. hit rate 0.1% among 300,000. M. tuberculosis hypoxia-regulated fluorescent reporter, fluorescence; in the data active means fluorescence inhibition mostly above about 23%, no sharp cut-off; inactive means mostly below about 17%
SSB-PriA inh = blocks PriA binding to SSB C-terminal tail; AlphaScreen SSBct-PriA binding, biotinylated peptide; inhibition, % at 33 µM; hit rate 0.6% among 430,000; in the data active means inhibition mostly above about 37%, no sharp cut-off; inactive means mostly below about 20%;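 further: plate controls were negative control peptide for no effect and reference peptide for full effect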
PfHsp40 rescue = compounds rescuing yeast from Plasmodium falciparum HSP40 toxicity; AID 504582; growth rescue, % at 12.5 µM; hit rate 0.68% among 340,000; S. cerevisiae expressing PfHsp40, growth rescue, ATP luminescence; in the data active means growth rescue above about 28%, passing the limit was not always enough; inconclusive means no clear call, values can overlap the other calls;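 further: yeast W303a lacking pdr1 and pdr3 grown in galactose medium; growth measured after three days at 30 °C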
Sa RN4220 lethal = kills Staphylococcus aureus RN4220; S. aureus RN4220 growth, OD600, 16 h; inhibition, % (no concentration beside the values); hit rate 0.33% among 330,000; AID 1259311; in the data active means inhibition above about 85%;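 further: plate controls were untreated cells for no effect and reference antibiotic for full effect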
* marks the source's active call; other numbers are inactive results; ? = inconclusive; · = not tested or not shown; + = active, no number. Sampled rows, rich in hits. Any-hit rate of the full collection: about 1.8%.

SMILES | VHR inh abs | Sa ugtP lethal | Mtb hypoxia rep | SSB-PriA inh | PfHsp40 rescue | Sa RN4220 lethal
O=C(CSc1ccc(-c2ccccn2)nn1)Nc1ccc(Br)cc1 | · | · | · | 19 | · | ·
CC(=O)Nc1ccc(S(=O)(=O)N2CCC(Oc3ncccc3Cl)CC2)cc1 | · | · | · | 12 | · | ·
O=C(CCn1ccc(=O)[nH]c1=O)NCC#CCOc1cccc(C(F)(F)F)c1 | · | · | · | -5 | · | ·
CCc1ccc(OCc2n[nH]c(=S)n2Cc2ccccc2)cc1 | -14 | -2 | -3 | 12 | 101* | 13
O=C(/C=C/c1ccc(F)cc1)Nc1nc2ccccc2s1 | · | · | · | -2 | · | ·
CCOc1ccc(-n2c(SCc3ccc([N+](=O)[O-])cc3)nnc2-c2ccccc2)cc1 | 12 | 86* | 5 | 35 | 8 | 59
COc1ccc(CN(C)C(=O)CCN2C(=O)c3ccccc3C2=O)c(OC)c1OC | 24 | 5 | 3 | 0 | 1 | 4
Cc1ccc(NC(=O)c2ccccc2)c([N+](=O)[O-])c1 | · | · | · | 57* | · | ·
CCCC1CC(C(=O)NC(C(C)Cl)C2OC(SC)C(O)C(O)C2O)N(C)C1 (stereo unspecified) | -2 | 100* | 44* | -2 | 1 | 100*
Cc1nn(-c2ccccc2)cc1[C@@H]1CC(c2cccc(Br)c2)=NN1C(=O)CCC(=O)O | · | · | · | -8 | · | ·
CCCS(=O)(=O)c1ccc(N2CCN(Cc3ccccc3)CC2)nn1 | · | · | · | -7 | · | ·
CN1CCN(c2ccc([N+](=O)[O-])c(N3CCCC3)c2)CC1 | · | · | · | 58* | · | ·
CCc1cnc2c(c1NCc1ccccn1)c(=O)n(C)c(=O)n2C | · | · | · | -5 | · | ·
O=S(=O)(Nc1ccc(-c2ccc3nnc(-c4ccccn4)n3n2)cc1)c1ccccc1F | · | · | · | 101* | · | ·
CC1CCC(C(C)C)C(OC(=O)COC(=O)c2ccc(N)cc2)C1 (stereo unspecified) | 35 | 83 | 2 | -6 | 2 | 5
COc1ccc(CNC(=S)NC2CCCC2)cc1 | -4 | 9 | 7 | -12 | 0 | 2
C[C@](O)(CNS(=O)(=O)c1ccc(Br)cc1)C1CC1 | · | · | · | -8 | · | ·
Cc1ccc(CNC(=O)c2sc(=S)n(-c3ccc(C)cc3)c2N)cc1 | · | · | · | 30 | · | ·
CCC(CNc1cc(OC)cc2cccnc12)NC1CCCCC1 (stereo unspecified) | 54* | -3 | 15 | 4 | 0 | 0
O=c1nc2scc(-c3ccccc3)n2c2ccccc12 | 21 | 91* | 1 | -23 | -1 | -6
COCCCNc1nc2cc(OC)c(OC)cc2c2nc(-c3ccccc3)nn12 | · | 11 | -6 | 1 | 0 | 25
CCOc1ccc(Cc2c(Cl)nc(SC)nc2OC)cc1 | 22 | 83 | 15 | -42 | -2 | -3
NS(=O)(=O)c1ccc(O)c(N2C(=O)c3cccc4c(C(=O)c5ccccc5)ccc(c34)C2=O)c1 | -5 | · | · | 46* | · | ·
COc1c(N2CCN(C(=S)NCc3ccccc3)C(C)C2)c(F)cc2c(=O)c(C(=O)O)cn(C3CC3)c12 (stereo unspecified) | 26 | 100* | · | -15 | ? | 100*
NNc1ncnc2c1cnn2-c1ccccc1 | 15 | 19 | 6 | 64* | -1 | -15
SMILES | VHR inh abs | Sa ugtP lethal | Mtb hypoxia rep | SSB-PriA inh | PfHsp40 rescue | Sa RN4220 lethal
Cc1cccc(Oc2cc([N+](=O)[O-])cc3c2C(=O)Nc2ccccc2O3)c1 | -14 | 97* | 1 | -10 | 0 | 98*
CC(=O)N1CCN=C1SCc1ccc(Br)cc1 | 53* | 14 | · | -20 | 0 | -4
O=C(c1cc2ccccc2s1)N(Cc1ccsc1)C1CC1 | · | · | · | -17 | · | ·
Nc1c(N2CCOCC2)cc(Cl)c2nonc12 | -1 | -3 | 0 | 3 | -1 | -1
CCN(CC)c1ccc(NC(=O)CCS(=O)(=O)c2ccc(Br)cc2)c(C)c1 | 52* | 10 | -3 | 8 | -1 | 10
CCCCCCn1cc(C(=O)O)c(=O)c2cc(F)c(N3CCN(C(=O)OCC)CC3)cc21 | 28 | 6 | 15 | 4 | 0 | 2
O=C(COc1c(F)c(F)c(C(F)(F)F)c(F)c1F)Nc1ccc(N2CCOCC2)c(Cl)c1 | 6 | -32 | -12 | 4 | 30* | -7
Cc1onc(-c2ccccc2)c1C(=O)NC(=S)NNC(=O)c1ccc(O)cc1O | 2 | -22 | 11 | 31 | 248* | 47
COc1cccc2cc(C(=O)NC[C@H]3CCCN3c3ccccc3)oc12 | · | · | · | 29* | · | ·
CN(C)CCN=Cc1c(O)n(Cc2ccc3c(c2)OCO3)c(=S)[nH]c1=O | -4 | 9 | 13 | -22 | 82* | 2
Cc1oc2cc(Br)c(O)c(Br)c2c1-c1ccccc1 | 13 | 87* | 18 | 17 | 97* | -4
Cc1cccc(N=C2NN=C(c3ccccc3F)CS2)c1C | 29 | 7 | 17 | 44* | 1 | 4
O=C(Cc1nnc(NC(=O)c2ccccc2)s1)NN=Cc1ccc(O)c(O)c1 | · | 9 | 3 | -4 | · | 5
O=C(CSc1n[nH]c(-c2ccccn2)n1)Nc1cccc(Cl)c1 | 23 | 4 | -7 | 88* | -1 | 9
Fc1ccc(C=NNc2nn[nH]n2)cc1 | · | -1 | -11 | 6 | · | 0
O=C(NN=Cc1ccc([N+](=O)[O-])o1)c1cc2c(ccc3ccccc32)o1 | · | 99* | -6 | -8 | · | 98*
O=C(CSc1nncn1-n1cccc1)Nc1ccc(OC(F)(F)F)cc1 | · | · | · | 10 | · | ·
C=CCn1c(=NC(=O)c2ccco2)sc2cccc(OCC)c21 | · | · | · | -3 | · | ·
Nc1[nH]n(-c2ccccc2)c(=O)c1N=Nc1ccccc1 | 31 | -8 | -13 | 75* | -1 | 6
NNc1ncnc2c1cnn2-c1ccc(F)cc1 | · | · | · | 73* | · | ·
COc1ccc([C@@H](O)CNC(=O)Cc2c(F)cccc2Cl)cc1OC | · | · | · | -8 | · | ·
Cc1nn(-c2ccccc2)c2c1C1(C(=O)N3c4c(cccc41)C(C)CC3(C)C)C(C#N)=C(N)O2 (stereo unspecified) | 15 | 92* | 16 | 14 | -1 | 96*
COc1ccccc1C(=O)NCCSCc1c(F)cccc1Cl | 23 | -1 | 4 | -7 | 3 | 6
CCCCN1C(=N)N(C(CCC)CN2CCCC2CN2C(N)=NCC2Cc2ccccc2)CC1C(C)CC (stereo unspecified) | · | -1 | · | · | · | -7
O=C(NCCc1ccccc1)c1ccc(CS(=O)Cc2cccc(Cl)c2)o1 (stereo unspecified) | 13 | 87* | 4 | -4 | -1 | -6
SMILES | VHR inh abs | Sa ugtP lethal | Mtb hypoxia rep | SSB-PriA inh | PfHsp40 rescue | Sa RN4220 lethal
C(=NN1CCN(Cc2cccc3ccccc23)CC1)c1cccnc1 | · | 1 | 2 | 10 | · | 3
CC1CC(=NNc2ccc(S(N)(=O)=O)cc2[N+](=O)[O-])CC(C)(C)C1 (stereo unspecified) | · | 19 | 6 | 52* | · | -9
CCN(CC)c1ccc(/C=C2\SC(=O)NC2=O)cc1 | · | · | · | 1 | · | ·
COc1ccc(Cl)c2sc(N(CCCN(C)C)C(=O)c3ccn(C)n3)nc12 | · | · | · | -6 | · | ·
CNC(=S)Nc1ccc(-c2nc3ccc(C)cc3s2)cc1 | 19 | -1 | 37* | -13 | 14 | -8
O=C(c1ccccc1)c1cccc(NC(=O)c2ccco2)c1 | 15 | -9 | 3 | -3 | 4 | -3
COCCn1c(=NC(=O)C2CC2)sc2cc(C)ccc21 | · | · | · | 0 | · | ·
